# Reference: PubChem BioAssay AID1159580 (chemical genetic matrix, 2015)
# Several values for one entry are separate records, joined by “and”; a condition that tells them apart may be missing. Equal entries are not always repeated. Among all 5,500 compounds or so, about 2,000 (36%) were called active. Another 18% or so got no clear call; they are omitted. No stated cut-off is given here; in the data, active means normalized growth mostly below about 0.91 (no sharp cut-off); inconclusive means no clear call, values can overlap the other calls; inactive means mostly above about 0.92. Some of the results follow.
# Assay: chemical genetic growth profiling, strain panel (AID 1159580);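 further: tested at 20 µM; growth read once vehicle control cultures reached saturation at 30 °C; 1 = growth at the plate median or of vehicle wells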
# Details: S. cerevisiae deletion strains, growth OD
structure (smiles),measurement,setting,value
COc1ccc2c(c1)O[C@@H]1COc3cc(OC)c(OC)cc3[C@@H]1C2=O,normalized growth,"locus YAL021C, strain ccr4, stronger effect = lower value",0.977 (inactive)
same,normalized growth,"locus YAL026C, strain drs2, stronger effect = lower value",0.694 (active)
same,normalized growth,"locus YAL030W, strain snc1, stronger effect = lower value",0.663 (active)
same,normalized growth,"locus YBL061C, strain skt5, stronger effect = lower value",0.707 (active)
same,normalized growth,"locus YBR009C, strain hhf1, stronger effect = lower value",0.34 (active)
same,normalized growth,"locus YBR021W, strain FUR4, stronger effect = lower value",0.897 (inactive)
same,normalized growth,"locus YBR023C, strain chs3, stronger effect = lower value",0.819 (active)
same,normalized growth,"locus YBR171W, strain sec66, stronger effect = lower value",0.965 (inactive)
same,normalized growth,"locus YBR229C, strain ROT2, stronger effect = lower value",0.997 (inactive)
same,normalized growth,"locus YBR231C, strain swc5, stronger effect = lower value",0.554 (active)
same,normalized growth,"locus YBR279W, strain paf1, stronger effect = lower value",0.527 (active)
same,normalized growth,"locus YCL011C, strain gbp2, stronger effect = lower value",0.674 (active)
same,normalized growth,"locus YCL016C, strain dcc1, stronger effect = lower value",0.614 (active)
same,normalized growth,"locus YCL029C, strain bik1, stronger effect = lower value",0.68 (active)
same,normalized growth,"locus YCL061C, strain MRC1, stronger effect = lower value",0.354 (active)
same,normalized growth,"locus YCL069W, strain vba3, stronger effect = lower value",0.384 (active)
same,normalized growth,"locus YCR088W, strain abp1, stronger effect = lower value",0.823 (active)
same,normalized growth,"locus YDL005C, strain med2, stronger effect = lower value",0.979 (inactive)
same,normalized growth,"locus YDL035C, strain GPR1, stronger effect = lower value",0.906 (inactive)
same,normalized growth,"locus YDL040C, strain nat1, stronger effect = lower value",0.967 (inactive)
same,normalized growth,"locus YDL074C, strain BRE1, stronger effect = lower value",0.676 (active)
same,normalized growth,"locus YDL101C, strain DUN1, stronger effect = lower value",0.669 (active)
same,normalized growth,"locus YDL134C, strain PPH21, stronger effect = lower value",0.68 (active)
same,normalized growth,"locus YDL185W, strain tfp1, stronger effect = lower value",0.935 (inactive)
same,normalized growth,"locus YDL192W, strain arf1, stronger effect = lower value",0.893 (active)
same,normalized growth,"locus YDR001C, strain nth1, stronger effect = lower value",0.97 (inactive)
same,normalized growth,"locus YDR069C, strain doa4, stronger effect = lower value",1.02 (inactive)
same,normalized growth,"locus YDR101C, strain arx1, stronger effect = lower value",0.913 (active)
same,normalized growth,"locus YDR137W, strain rgp1, stronger effect = lower value",0.995 (inactive)
same,normalized growth,"locus YDR150W, strain NUM1, stronger effect = lower value",0.977 (inactive)
same,normalized growth,"locus YDR159W, strain sac3, stronger effect = lower value",0.864 (inactive)
same,normalized growth,"locus YDR162C, strain NBP2, stronger effect = lower value",0.752 (active)
same,normalized growth,"locus YDR195W, strain ref2",0.842 (active)
same,normalized growth,"locus YDR297W, strain sur2, stronger effect = lower value",0.652 (active)
same,normalized growth,"locus YDR318W, strain mcm21, stronger effect = lower value",0.516 (active)
same,normalized growth,"locus YDR334W, strain swr1, stronger effect = lower value",0.427 (active)
same,normalized growth,"locus YDR335W, strain msn5, stronger effect = lower value",0.867 (active)
same,normalized growth,"locus YDR388W, stronger effect = lower value",0.975 (inactive)
same,normalized growth,"locus YDR392W, strain spt3, stronger effect = lower value",0.131 (active)
same,normalized growth,"locus YDR502C, strain sam2, stronger effect = lower value",0.831 (active)
same,normalized growth,"locus YEL003W, strain gim4, stronger effect = lower value",0.531 (active)
same,normalized growth,"locus YEL037C, strain rad23, stronger effect = lower value",0.981 (inactive)
same,normalized growth,"locus YEL061C, strain CIN8 (second series), stronger effect = lower value",0.257 (active)
same,normalized growth,"locus YEL061C, strain CIN8, stronger effect = lower value",0.315 (active)
same,normalized growth,"locus YER015W, strain faa2, stronger effect = lower value",0.693 (active)
same,normalized growth,"locus YER016W, strain bim1, stronger effect = lower value",0.818 (active)
same,normalized growth,"locus YER110C, stronger effect = lower value",0.799 (active)
same,normalized growth,"locus YER111C, strain swi4, stronger effect = lower value",0.423 (active)
same,normalized growth,"locus YER155C, strain BEM2 (second series), stronger effect = lower value",0.163 (active)
same,normalized growth,"locus YER155C, strain BEM2, stronger effect = lower value",0.426 (active)
same,normalized growth,"locus YER167W, strain BCK2, stronger effect = lower value",0.684 (active)
same,normalized growth,"locus YFR010W, strain ubp6, stronger effect = lower value",1.02 (inactive)
same,normalized growth,"locus YGL078C, strain dbp3, stronger effect = lower value",0.933 (inactive)
same,normalized growth,"locus YGL086W, strain mad1, stronger effect = lower value",0.458 (active)
same,normalized growth,"locus YGL167C, strain pmr1, stronger effect = lower value",0.974 (inactive)
same,normalized growth,"locus YGL173C, strain kem1, stronger effect = lower value",0.954 (inactive)
same,normalized growth,"locus YGL227W, strain vid30, stronger effect = lower value",0.28 (active)
same,normalized growth,"locus YGL240W, strain doc1, stronger effect = lower value",0.916 (inactive)
same,normalized growth,"locus YGL248W, strain PDE1, stronger effect = lower value",0.649 (active)
same,normalized growth,"locus YGL253W, strain hxk2, stronger effect = lower value",0.633 (active)
same,normalized growth,"locus YGR135W, strain pre9, stronger effect = lower value",0.786 (active)
same,normalized growth,"locus YGR252W, strain gcn5, stronger effect = lower value",0.755 (active)
same,normalized growth,"locus YHR013C, strain ard1, stronger effect = lower value",0.558 (active)
same,normalized growth,"locus YHR027C, strain rpn1, stronger effect = lower value",0.999 (inactive)
same,normalized growth,"locus YHR030C, strain SLT2, stronger effect = lower value",0.547 (active) and 0.988 (inactive)
same,normalized growth,"locus YHR079C, strain IRE1 (second series), stronger effect = lower value",0.814 (active)
same,normalized growth,"locus YHR079C, strain IRE1, stronger effect = lower value",0.97 (inactive)
same,normalized growth,"locus YHR094C, strain hxt1, stronger effect = lower value",0.699 (active)
same,normalized growth,"locus YHR129C, strain ARP1, stronger effect = lower value",0.489 (active)
same,normalized growth,"locus YHR142W, strain chs7, stronger effect = lower value",0.195 (active)
same,normalized growth,"locus YHR200W, strain rpn10, stronger effect = lower value",0.939 (inactive)
same,normalized growth,"locus YIL066C, strain RNR3, stronger effect = lower value",0.675 (active)
same,normalized growth,"locus YIL073C, strain SPO22, stronger effect = lower value",0.903 (inactive)
same,normalized growth,"locus YIL125W, strain kgd1, stronger effect = lower value",0.989 (inactive)
same,normalized growth,"locus YIR030C, strain dcg1, stronger effect = lower value",0.879 (active)
same,normalized growth,"locus YJL092W, strain hpr5, stronger effect = lower value",0.822 (active)
same,normalized growth,"locus YJL095W, strain BCK1 (second series), stronger effect = lower value",0.488 (active)
same,normalized growth,"locus YJL095W, strain BCK1, stronger effect = lower value",0.332 (active) and 0.966 (inactive)
same,normalized growth,"locus YJL115W, strain asf1, stronger effect = lower value",0.819 (active)
same,normalized growth,"locus YJL129C, strain trk1, stronger effect = lower value",0.441 (active)
same,normalized growth,"locus YJL134W, strain LCB3, stronger effect = lower value",0.935 (inactive)
same,normalized growth,"locus YJL154C, strain vps35, stronger effect = lower value",0.982 (inactive)
same,normalized growth,"locus YJL164C, strain tpk1, stronger effect = lower value",0.438 (active)
same,normalized growth,"locus YJL166W, strain qcr8, stronger effect = lower value",0.208 (active)
same,normalized growth,"locus YJL168C, strain set2, stronger effect = lower value",0.978 (inactive)
same,normalized growth,"locus YJL187C, strain SWE1 (second series), stronger effect = lower value",0.822 (active)
same,normalized growth,"locus YJL187C, strain SWE1, stronger effect = lower value",0.589 (active)
